Rab9 promoter act = activators of Rab9 promoter | Huh7 Rab9 promoter-luciferase reporter, luminescence, 24 h | Potency, µM (titrated, usually from 9.22 µM), without a hit: top-dose activation, negative = inhibition, hits mostly activators | hit rate 2.8% among 320,000 | AID 485297; note: % of control where 0% means no effect; nearly all actives have a fitted effect of over 60% in size
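Measured in stably transfected Huh7 cells bearing a Rab9 promoter–luciferase construct: 24 h compound treatment at 37 °C, followed by luminescence detection.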
SMN2 splice up = increases expression of the SMN2 splice variant. HEK293 SMN2-luciferase splicing reporter, luminescence, 30-36 h. hit rate 2.8% among 210,000. AID 1458. Potency, µM (doses to about 46.1 µM), inactives show at the highest dose activity change, positive = activation, actives largely listed as activators; note: % of control where 0% means no effect; nearly all actives have a fitted effect of over 55% in size
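HEK293 cells carry an SMN2 […]–luciferase reporter in which exon 7 inclusion puts luciferase in frame. Cells were plated 10-12 h before compound addition, then incubated 30-36 h at 37C. ONE-Glo luminescence was read; sodium butyrate at 4.5 mM final served as control.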
NPC1 prom act = activators of NPC1 promoter; Potency, µM (top dose mostly 9.22 µM), without a hit: top-dose activation, most hits filed as activators; AID 485313; hit rate 2.4% among 320,000; Huh7 NPC1 promoter luciferase reporter, 24 h; note: % of control where 0% means no effect; nearly all actives have a fitted effect of over 60% in size
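NPC1 promoter–luciferase Huh7 cells; 24 h compound; luminescence.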
ELG1 genotox = inducers of genotoxicity in HEK293T ELG1-luciferase cells; HEK293T ELG1-luciferase reporter, luminescence, 16 h; Potency, µM (titrated, usually from 46 µM), for inactives: top-dose activity change, positive = activation, actives largely listed as activators; hit rate 1.3% among 330,000; AID 504466; note: % of control where 0% means no effect; nearly all actives have a fitted effect of over 60% in size
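HEK293T cells expressing luciferase-tagged ELG1 were exposed to compound or DMSO vehicle for 16 hr at 37 °C and 5% CO2. Luciferase activity was then measured with ONE-Glo after 30 min at room temperature.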
FLuc modulator = firefly luciferase modulation, counter-screen for miR-21 project; P08659; purified FLuc, Km substrates, luminescence inhibition; Potency, µM (highest dose often 57.5 µM), for the others: at the top dose activity change, negative = inhibition, most hits filed as inhibitors; hit rate 6.9% among 360,000;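 note: plate controls were vehicle for no effect and reference inhibitor for full effect; nearly all actives have a fitted effect of over 55% in size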
Target sequence (P08659 whole entry, looked up): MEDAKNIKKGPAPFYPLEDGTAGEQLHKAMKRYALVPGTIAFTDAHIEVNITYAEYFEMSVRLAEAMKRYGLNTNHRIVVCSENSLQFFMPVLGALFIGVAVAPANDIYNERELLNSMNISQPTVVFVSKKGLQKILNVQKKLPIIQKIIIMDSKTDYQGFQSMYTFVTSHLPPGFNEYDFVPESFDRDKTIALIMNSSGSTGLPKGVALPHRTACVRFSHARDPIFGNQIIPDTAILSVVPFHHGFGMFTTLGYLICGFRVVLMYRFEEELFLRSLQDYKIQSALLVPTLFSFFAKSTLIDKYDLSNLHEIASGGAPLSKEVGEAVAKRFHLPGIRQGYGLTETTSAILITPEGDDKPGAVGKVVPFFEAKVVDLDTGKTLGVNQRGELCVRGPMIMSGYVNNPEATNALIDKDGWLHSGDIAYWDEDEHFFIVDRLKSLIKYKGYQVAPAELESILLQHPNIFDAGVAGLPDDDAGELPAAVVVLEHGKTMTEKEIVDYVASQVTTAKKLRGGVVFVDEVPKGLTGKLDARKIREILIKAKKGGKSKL
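Purified P. pyralis luciferase (10nM final) with 10uM D-luciferin and 10uM ATP (Km levels) in 50mM Tris acetate pH 7.5, 10mM Mg acetate, 0.01% Tween-20, 0.05% BSA; qHTS 6-point titration, ~60 µM downward; luminescence read.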
ELG1 DNA repair = ELG1-dependent DNA repair inhibition; HEK293T ELG1-luciferase reporter, luminescence, 16 h; DNA damage induced by 5-fluorouridine; Potency, µM (top dose mostly 46.1 µM), without a hit: at the top dose activity change, negative = inhibition, usual class: inhibitors; hit rate 2.3% among 330,000; note: % is set by controls: 0 for no effect and ±100 for the full control effect; nearly all actives have a fitted effect of over 55% in size
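Cells (2,000 per well) received 5-fluorouridine plus test compound or DMSO and were incubated 16 hr at 37 °C, 5% CO2. Luciferase activity was read by luminescence 30 min after ONE-Glo addition; signal suppression marked inhibition of damage-induced ELG1 function.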
An asterisk follows results filed as active; [ ] = dose if it differs, or a comment. Hits are enriched below; roughly 9.4% of the tested compounds scored in any of these assays. Calls come from the whole dose curve; as a rule, active = well fitted curve in the direction sought with a large enough effect; inconclusive = small, poorly fitted or top-dose-only effect, or another doubt; inactive = no such curve, though single readings can be large; an effect the other way counts as inactive or inconclusive. Potency is the fitted concentration of half-maximal effect.

`CCC1CCCCN1C(=O)COc1ccc2c(c1)OCO2` (configuration not stated) gave Rab9 promoter act 4%, NPC1 prom act 1%, ELG1 genotox 8%, FLuc modulator -1% and ELG1 DNA repair 8%.
CCc1ccc(CN(C(=O)c2oc3ccccc3c2C)C2CCS(=O)(=O)C2)cc1 (configuration not stated) was read as Rab9 promoter act 1%, NPC1 prom act -4%, ELG1 genotox 0%, FLuc modulator 0% and ELG1 DNA repair inconclusive.
For COc1ccc(-n2cc(C(=O)c3ccccc3O)cn2)cc1 the results were Rab9 promoter act 0.5µM*, SMN2 splice up inconclusive, NPC1 prom act inconclusive, ELG1 genotox 2.3µM*, FLuc modulator 0.85µM* and ELG1 DNA repair inconclusive.
COc1cccc(NC(=O)NCc2ccccn2)c1 was read as Rab9 promoter act 4%, NPC1 prom act -3%, ELG1 genotox 14%, FLuc modulator -12% and ELG1 DNA repair inconclusive.
`O=C(c1cnccn1)N1CCC2(CCN(Cc3ccncc3)CC2)CC1` gave SMN2 splice up -3%.
O=C(CCSc1ccccc1)NCCSCc1ccccc1 was read as Rab9 promoter act -4%, SMN2 splice up 6%, NPC1 prom act 3%, ELG1 genotox 1%, FLuc modulator 21µM* and ELG1 DNA repair 16%.
For N/C(=N\N=C\c1ccc([N+](=O)[O-])cc1)c1nonc1N the results were Rab9 promoter act 1.4µM*, NPC1 prom act 1.6µM*, ELG1 genotox 5.2µM*, FLuc modulator inconclusive and ELG1 DNA repair inconclusive.
For Cc1nnsc1-c1nc2ccccc2[nH]1 the results were Rab9 promoter act 0%, SMN2 splice up -15%, NPC1 prom act 6%, ELG1 genotox 0%, FLuc modulator -8% and ELG1 DNA repair 0%.
Screening COc1ccc(OC)c2[nH]c(C(=O)N/N=C/c3ccccc3O)cc12 returned Rab9 promoter act -36%, NPC1 prom act -42%, ELG1 genotox inconclusive, FLuc modulator inconclusive and ELG1 DNA repair inconclusive.
Screening COc1ccc(-c2[nH]ncc2/C=C(/C#N)C(=O)NC2CCCCC2)cc1 returned Rab9 promoter act 1%, SMN2 splice up -14%, NPC1 prom act -1%, ELG1 genotox -2%, FLuc modulator 12% and ELG1 DNA repair inconclusive.
For COc1ccc2nc(/N=C\N(C)C)sc2c1 the results were Rab9 promoter act inconclusive, SMN2 splice up 39%, NPC1 prom act 24%, ELG1 genotox 16%, FLuc modulator 24µM* and ELG1 DNA repair inconclusive.
Screening Cc1ccc(NC(=O)CN(C)S(=O)(=O)c2cccc3cccnc23)cc1 returned Rab9 promoter act 1%, SMN2 splice up -6%, NPC1 prom act 1%, ELG1 genotox 0%, FLuc modulator -13% and ELG1 DNA repair -16%.
For O=C(c1ccc(Cl)c(S(=O)(=O)N2CCCCCC2)c1)N1CCN(c2ccccc2O)CC1 the results were Rab9 promoter act 2%, SMN2 splice up -85%, NPC1 prom act 2%, ELG1 genotox -12%, FLuc modulator 0% and ELG1 DNA repair 16µM*.
`Cc1cccn2cc(-c3cc4ccccc4oc3=O)nc12` gave Rab9 promoter act 0.14µM*, NPC1 prom act 0.11µM*, ELG1 genotox 0.82µM*, FLuc modulator 0.19µM* and ELG1 DNA repair inconclusive.
Screening Cc1sc2nc(C3CC3)nc(N3CCN(C(=O)c4ccc(Cl)cc4)CC3)c2c1C returned Rab9 promoter act -1%, NPC1 prom act 1%, ELG1 genotox 0%, FLuc modulator 2% and ELG1 DNA repair 23µM*.
O=C(CN1C(=O)CC(c2ccccc2)Sc2ccccc21)Nc1cccc(Cl)c1 (configuration not stated) was read as SMN2 splice up 1% and FLuc modulator -12%.
`CCC(C)NC(=O)c1cc2n(n1)CCCN(Cc1ccc(C)cc1)C2=O` (configuration not stated) gave FLuc modulator -5%.
For c1ccc(Cc2nc3ccccc3o2)cc1 the results were Rab9 promoter act 7%, SMN2 splice up -3%, NPC1 prom act 1%, ELG1 genotox 15%, FLuc modulator 19µM* and ELG1 DNA repair 24%.
c1ccn2cc(-c3ccc4c(c3)OCCO4)nc2c1 was read as Rab9 promoter act 0.63µM*, SMN2 splice up 0.4µM*, NPC1 prom act inconclusive, ELG1 genotox 0.29µM*, FLuc modulator 0.48µM* and ELG1 DNA repair inconclusive.
Screening COc1ccc(C(=O)Nc2nc3ccccc3c(=O)[nH]2)cc1 returned Rab9 promoter act 0.4µM*, SMN2 splice up 13µM*, NPC1 prom act 0.71µM*, ELG1 genotox inconclusive, FLuc modulator 2.7µM* and ELG1 DNA repair inconclusive.
Screening c1ccc(N/N=C(\Cc2nc3ccccc3[nH]2)c2ccccc2)cc1 returned Rab9 promoter act 25%, SMN2 splice up 13µM*, NPC1 prom act inconclusive, ELG1 genotox inconclusive, FLuc modulator 7.6µM* and ELG1 DNA repair inconclusive.
CS(=O)(=O)c1ccc(-c2cn3cc(C(=O)O)ccc3n2)cc1 was read as Rab9 promoter act -2%, SMN2 splice up -21%, NPC1 prom act 1%, ELG1 genotox -7%, FLuc modulator 2.7µM* and ELG1 DNA repair -1%.
`COc1ccc(C(=O)CC(=O)C(=O)Nc2cccc(F)c2)cc1` gave Rab9 promoter act 0%, NPC1 prom act -1%, ELG1 genotox -10%, FLuc modulator -6% and ELG1 DNA repair -16%.
Screening COc1ccccc1NC(=O)c1oc2ccccc2c1NC(=O)c1cccc(OC)c1OC returned SMN2 splice up -2% and FLuc modulator -2%.
Screening Cc1sc2nc(C3CC3)nc(N3CCN(C(=O)c4ccc(F)cc4)CC3)c2c1C returned Rab9 promoter act 5%, NPC1 prom act 3%, ELG1 genotox -28%, FLuc modulator 6% and ELG1 DNA repair inconclusive.
CCn1c(SCC(N)=O)nnc1C(C)C was read as Rab9 promoter act 2%, SMN2 splice up -15%, NPC1 prom act -3%, ELG1 genotox -4%, FLuc modulator -1% and ELG1 DNA repair 13%.
For Cc1cccc(CSc2nnc(-c3ccco3)o2)c1 the results were Rab9 promoter act 16%, SMN2 splice up 26%, NPC1 prom act 18%, ELG1 genotox inconclusive, FLuc modulator inconclusive and ELG1 DNA repair inconclusive.
For N#C/C(=C/c1ccc(N2CCCC2)c([N+](=O)[O-])c1)c1nc2ccccc2[nH]1 the results were Rab9 promoter act inconclusive, SMN2 splice up 8%, NPC1 prom act inconclusive, ELG1 genotox 3%, FLuc modulator 6µM* and ELG1 DNA repair inconclusive.

From PubChem BioAssay
